The text below walks through data of PubChem BioAssay.

Inconclusive results are not listed. Calls of active or inactive are those of the source.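 Rule for the calls, unless noted: active = normalized viability below 100% at a tested concentration; inactive = the rest.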

Assay [1] can be described thus: drug combination growth inhibition, ovarian cancer – cell-based, oncology-focused library, rucaparib conditional, profiling panel (AID 1508598). Conditions: patient-derived ovarian cancer cells, CellTiter-Glo viability, 144 h, stronger effect = lower value. On the technique in general: ATP-based viability assays read luminescence as a measure of living cells.
The nature of assay [2]: viability loss in pontine glioma line – cell-based, SU-DIPG-XVII, MIPE5.0, CellTiter-Glo, qHTS, dose response (AID 1347060; cut-off not given, nearly all actives have AC50 up to about 26 µM;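 for AC50: cells exposed to compound for 48 hours before viability readout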). Conditions: CellTiter-Glo ATP luminescence.
Assay [3] is described as follows: viability loss in pontine glioma line – cell-based, SU-DIPG-XIII, MIPE4.0, CellTiter-Glo, qHTS, dose response (AID 1347061; cut-off not given, nearly all actives have AC50 up to about 37 µM;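 note: cells exposed to compound for 48 hours before readout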). Conditions: CellTiter-Glo ATP luminescence.
Assay [4] can be described thus: viability loss in pontine glioma line – cell-based, JHH-DIPG-1, MIPE4.0, CellTiter-Glo, qHTS, dose response (AID 1347062; cut-off not given, nearly all actives have AC50 up to about 27 µM;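 for AC50: cells exposed to compound for two days before readout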). The note with it: JHH-DIPG-1 viability, CellTiter-Glo ATP luminescence.
The nature of assay [5]: viability loss in pontine glioma line – cell-based, SU-DIPG-IV, MIPE4.0, CellTiter-Glo, qHTS, dose response (AID 1347063; cut-off not given, nearly all actives have AC50 up to about 30 µM;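 note: compound exposure lasted 48 hours before the viability readout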). The note with it: CellTiter-Glo ATP luminescence.
Assay [6] can be described thus: viability loss in pontine glioma line – cell-based, SU-DIPG-XIII, MIPE5.0, CellTiter-Glo, qHTS, dose response (AID 1347064; cut-off not given, nearly all actives have AC50 up to about 23 µM;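 for AC50: cells exposed to compound for 48 hours before the viability read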). The note with it: CellTiter-Glo ATP luminescence.
The nature of assay [7]: viability loss in pontine glioma line – cell-based, SU-DIPG-XXV, MIPE5.0, CellTiter-Glo, qHTS, dose response (AID 1347065; cut-off not given, nearly all actives have AC50 up to about 26 µM;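 note: cells exposed to compound for 48 hours before ATP readout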). Conditions: CellTiter-Glo ATP luminescence.
Assay [8] can be described thus: growth inhibition of DIPG cells – cell-based, MIPE4.0 library, CellTiter-Glo luminescence, qHTS (AID 1347066; cut-off not given, nearly all actives have AC50 up to about 30 µM;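 note: cells exposed to compound for 48 hours before readout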). Conditions: SU-DIPG-VI viability, CellTiter-Glo ATP luminescence.
Assay [9] is described as follows: JHH-DIPG-1 glioma cell viability, MIPE5.0 library, CellTiter-Glo luminescence, qHTS (AID 1347067; cut-off not given, nearly all actives have AC50 up to about 26 µM;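 note: cells exposed to compound for 48 hours before readout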). Conditions: JHH-DIPG-1 glioma viability, CellTiter-Glo ATP luminescence.
A short description of assay [10]: growth inhibition of DIPG cells – cell-based, MIPE5.0 library, qHTS (AID 1347068; cut-off not given, nearly all actives have IC50 up to about 30 µM;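 for IC50: cells exposed to compound for 48 hours before viability readout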). The note with it: SU-DIPG-XXV viability. A general note: Quantitative high-throughput screening tests each substance at several concentrations.
Assay [11] can be described thus: viability loss with induced miR-34 in A549 – imaging, A549 dox-inducible miR-34, nuclei and caspase counts, primary screen (AID 1347080;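 active = compounds whose cell count with miR-34 switched on is under 0.7 times the count with it off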). Conditions: A549 miR-34 inducible, Hoechst nuclei count, 48 h.
Assay [12] can be described thus: MELAS cybrid and Rieske KO viability enhancers – cell-based, MELAS cybrids, Rieske KO mouse fibroblasts, CellTiter-Glo, primary screen (AID 1508586;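 active = mean z-score across replicates of 1.96 or higher in either the MELAS or the Rieske mutant cell line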;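 note: z relative to plate mean and SD of compound and empty wells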). Conditions: low glucose.
[13] abbreviates: stronger effect = lower value, cell number ratio, induced over uninduced.
[14] abbreviates: measured here: relative caspase fold change +Dox/-Dox.
[15] abbreviates: measured here: total cells with miR-34 induction, stronger effect = lower value.
The mark [16] stands for this setting: measured here: total cells without miR-34 induction.
[17] abbreviates: MELAS cybrid survival, CellTiter-Glo 48 h, stronger effect = higher value.
The mark [18] stands for this setting: Rieske KO mouse fibroblast survival, CellTiter-Glo 72 h.

What is called viability is a per cent measure of how many cells are alive, often set against a control. Turning to `CCNC(=O)c1noc(-c2cc(C(C)C)c(O)cc2O)c1-c1ccc(CN2CCOCC2)cc1`, the viability is 9.68% (active) in [1] (at 0.0195 µM, OCI-C5x cells, with rucaparib 10 µM, 100% = cells with rucaparib alone); 9.96% (active) in assay [1] (at 0.0195 µM, OCI-C5x cells, without rucaparib); 6.4% (active) in assay [1] (at 0.0195 µM, OCI-P5x cells, with rucaparib 20 µM, 100% = cells with rucaparib alone); 4.69% (active) in assay [1] (at 0.0195 µM, OCI-P5x cells, without rucaparib); 9.48% (active) in assay [1] (at 0.0781 µM, OCI-C5x cells, with rucaparib 10 µM, 100% = cells with rucaparib alone); 9.56% (active) in [1] (at 0.0781 µM, OCI-C5x cells, without rucaparib). Besides, the viability in assay [1] (at 0.0781 µM, OCI-P5x cells, with rucaparib 20 µM, 100% = cells with rucaparib alone) is 6.42% (active); in assay [1] (at 0.0781 µM, OCI-P5x cells, without rucaparib) it was 4.47% (active); in [1] (at 0.313 µM, OCI-C5x cells, with rucaparib 10 µM, 100% = cells with rucaparib alone), 8.98% (active); in assay [1] (at 0.313 µM, OCI-C5x cells, without rucaparib) it was 9.43% (active); in [1] (at 0.313 µM, OCI-P5x cells, with rucaparib 20 µM, 100% = cells with rucaparib alone), 5.55% (active); in assay [1] (at 0.313 µM, OCI-P5x cells, without rucaparib), 3.94% (active). In addition, the viability in [1] (at 1.25 µM, OCI-C5x cells, with rucaparib 10 µM, 100% = cells with rucaparib alone) was 10.6% (active); in assay [1] (at 1.25 µM, OCI-C5x cells, without rucaparib), 9.54% (active); in [1] (at 1.25 µM, OCI-P5x cells, with rucaparib 20 µM, 100% = cells with rucaparib alone) it was 4.83% (active); in assay [1] (at 1.25 µM, OCI-P5x cells, without rucaparib), 3.83% (active); in assay [1] (at 5 µM, OCI-C5x cells, with rucaparib 10 µM, 100% = cells with rucaparib alone) it was 9.11% (active); in assay [1] (at 5 µM, OCI-C5x cells, without rucaparib), 9.15% (active). For the same molecule, the viability in assay [1] (at 5 µM, OCI-P5x cells, with rucaparib 20 µM, 100% = cells with rucaparib alone) is 3.61% (active); in assay [1] (at 5 µM, OCI-P5x cells, without rucaparib), 2.59% (active).
For the molecule `COc1cc2c(cc1OC)C1CC(=O)C(CC(C)C)CN1CC2` (stereo unspecified), the result in [2], in assay [3], in [4], in assay [5], in assay [6] and in assay [7] was inactive. Moreover, the call in assay [8], in [9] and in assay [10] was inactive. The fold change in [11] (setting [13]) was 0.996 (inactive); in assay [11] (setting [14]) it was 0.689. Besides, the figures for the cell count in [11] (setting [15]) and in assay [11] (setting [16]) were 9770 and 9800, respectively.
With `O=C(c1ccc(C(=O)N2CCC(N3CCCC3)CC2)c(Nc2ccccc2)c1)N1CCC(N2CCCC2)CC1`, the result in assay [2], in assay [3], in [4], in assay [5], in assay [6] and in [7] was inactive. Besides, the molecule was classed as inactive in assay [8], in assay [9] and in [10]. Besides, the figures for the fold change in assay [11] (setting [13]) and in assay [11] (setting [14]) were 0.897 (inactive) and 1.63, respectively. The cell count was found to be 8000 in assay [11] (setting [15]) and 8920 in assay [11] (setting [16]). Moreover, the figures for the z-score in assay [12] (setting [17]) and in [12] (setting [18]) were -0.111 (inactive) and -0.294, respectively.
As usually defined, the AC50 is the midpoint of the concentration-response curve, whichever way the signal moves. Broadly, the IC50 is the concentration at which inhibition is half-maximal. Turning to `COc1ccc(-c2ccc3ncc4c(c3c2)n(-c2ccc(N3CCNCC3)c(C(F)(F)F)c2)c(=O)n4C)cn1`, the AC50 in assay [2] is 105 nM (active); in assay [3] it was 46.9 nM (active); in assay [4], 66.2 nM (active); in assay [5], 18.7 nM (active); in assay [6], 118 nM (active); in assay [7] it was 52.5 nM (active). The half-maximal activity concentration (AC50) in assay [8] is 187 nM (active); in assay [9] it was 235 nM (active). Also, the IC50 in [10] was 590 nM (active). Moreover, the fold change was 0.93 (inactive) in assay [11] (setting [13]) and 1.48 in assay [11] (setting [14]). In addition, the cell count in assay [11] (setting [15]) stood at 603; in assay [11] (setting [16]) it was 648. Also, the z-score in [12] (setting [17]) was 0.639 (inactive); in [12] (setting [18]), -3.7.
As for `CC[C@H](CC[C@@H](C)[C@H]1CC[C@H]2[C@@H]3CC=C4C[C@@H](O)CC[C@]4(C)[C@H]3CC[C@]12C)C(C)C`, the outcome in assay [2], in assay [3], in assay [4], in assay [5], in assay [6] and in assay [7] was inactive. Besides, the outcome in [8], in [9] and in assay [10] was inactive. Further, the fold change was 0.94 (inactive) in assay [11] (setting [13]) and 0.534 in assay [11] (setting [14]). Moreover, the figures for the cell count in assay [11] (setting [15]) and in [11] (setting [16]) were 8770 and 9330, respectively.
